Holding throughout (experiment): NCI-60 one-dose screen, 48 h (100 = growth as untreated, 0 = no growth, -100 = all killed)
Conditions in all cases: 10 µM unless noted

For assay [1], the system named is HCT-15 colon.
The test system of assay [2] is HT29 colon.
Assay [3] has as its system SNB-75 CNS.
Assay [4] concerns SNB-19 CNS.
Assay [5] concerns U251 CNS.
Assay [6] concerns PC-3 prostate.
In assay [7] the test system is SK-MEL-5 melanoma.
Assay [8] has as its system UACC-62 melanoma.
Assay [9] relates to LOX IMVI melanoma.
The test system of assay [10] is SK-MEL-28 melanoma.
Assay [11] relates to SK-MEL-2 melanoma.
Assay [12] relates to EKVX NSCLC.
The test system of assay [13] is SN12C renal.
Assay [14] concerns UO-31 renal.
The test system of assay [15] is TK-10 renal.
Assay [16] has as its system ACHN renal.
The test system of assay [17] is CAKI-1 renal.
In assay [18] the test system is A498 renal.
For assay [19], the system named is CCRF-CEM leukemia.
Assay [20] deals with MOLT-4 leukemia.

The panel holds about 83,000 compounds, 20% with a hit somewhere; the sample as a whole holds those more often.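 Values shown are percent growth following 48 h exposure of cells in 96-well plates to a single concentration of compound; below 10 was considered active.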 Unmarked numbers belong to inactive results. Calls of active or inactive are those of the source.

For `CN(Cc1ccccc1)S(=O)(=O)/N=C1\NC(=O)NC1=C(Cl)Cl`, the growth in assay [1] was -69% (active); in assay [2], 48%; in assay [3], 107%; in assay [4] it was 68.6%; in [5] it was 18.8%; in assay [6] it was 35.6%. Further, the growth in assay [7] was 95.7%; in assay [8] it was 62.2%; in assay [9] it was -84.5% (active); in assay [10] it was 11.2%; in assay [11], 87.8%; in [12] it was 86.2%. Further, the growth is 18.4% in assay [13]; 93.3% in assay [14]; 44.1% in assay [15]; -90.8% (active) in [16]; 86.8% in assay [17]; 70.8% in assay [18]. For the same molecule, the results for the growth in assay [19] and in assay [20] were -12.8% (active) and 10.3%, respectively.

Take `CCCCCc1ccc(S(=O)(=O)Nc2cccc(-c3csc(NCCN4CCN(C)CC4)n3)c2)cc1`: the growth is -13.2% (active) in assay [1]; 19.3% in [2]; 92.8% in assay [3]; 79.9% in assay [4]; 45.7% in assay [5]; 65.7% in assay [6]. Also, the growth was -31.1% (active) in assay [7]; 85.4% in assay [8]; -66.9% (active) in [9]; 78% in assay [10]; 102% in assay [11]; 84.2% in [12]. The growth in assay [13] is 90.6%; in assay [14] it was 73.4%; in assay [15], 120%; in assay [16], 89.9%; in [17], 83.1%; in assay [18], 85.4%. The growth in assay [19] is 16.2%; in assay [20], 11.7%.

Consider `Oc1[nH]c2ccccc2c1Nn1c(N=N/C=c2/ccc3c(c2)C=NN=3)n[nH]c1=S`, for which the growth in assay [1] was 115%; in [2], 19.4%; in assay [3] it was 66.7%; in assay [4], 98.9%; in assay [5], 111%; in [6] it was 97.4%. Further, the growth was 92% in assay [7]; 98.9% in assay [8]; 97.6% in assay [9]; 115% in [10]; 104% in assay [11]; 64.2% in assay [12]. Also, the growth in [13] is 93.9%; in [14], 74.8%; in assay [15], 165%; in assay [16] it was 96.8%; in [17], 82.8%; in assay [18], 82.9%.

On to `CC(C)(C)c1ccc(CC(=O)Nc2sc3c(c2C(N)=O)CCC(=O)C3)cc1`, for which the growth in assay [1] is -19.5% (active); in assay [2], 3.3% (active); in assay [3], 23%; in assay [4] it was 22.8%; in [5] it was 14.9%; in [6], 13.1%. Also, the growth in [7] was -76% (active); in [8] it was -32.8% (active); in assay [9], -3.55% (active); in assay [10], 5.18% (active); in [11], -5.02% (active); in assay [12], 10.8%. The growth was 6.98% (active) in assay [13]; -87.5% (active) in assay [14]; 16.6% in assay [15]; -90.8% (active) in assay [16]; -56.2% (active) in [17]; 47.7% in [18]. Moreover, the growth in assay [19] was 10.8%.

For `CCCCCc1ccc(S(=O)(=O)Nc2cc(-c3csc(NC(=O)CN4CCN(C)CC4)n3)ccc2N2CCN(C)CC2)cc1`, the growth was -68.4% (active) in assay [1]; -25.3% (active) in assay [2]; 94.7% in assay [3]; 5.25% (active) in [4]; -32.9% (active) in assay [5]; 29.6% in [6]. The growth in assay [7] was -89.9% (active); in assay [8], -78.4% (active); in assay [9] it was -82.9% (active); in assay [10], -87.3% (active); in [11], 37.8%; in [12], 55.8%. Moreover, the growth in assay [13] was -21.6% (active); in assay [14], -94.2% (active); in assay [15], 134%; in assay [16], 0.622% (active); in assay [17], -19.8% (active); in [18] it was 73.1%. In assay [19], the growth was 0.815% (active).

With `C=CCn1c(SCC(=O)Nc2ccc(C(=O)/C=C/c3cccc([N+](=O)[O-])c3)cc2)nnc1-c1c[nH]c2ccccc12`, the growth is 91.7% in assay [1]; 98.4% in [2]; 97% in assay [3]; 89.4% in assay [4]; 94.4% in assay [5]; 77.8% in [6]. The growth in assay [7] was 59.5%; in assay [8], 66.9%; in assay [9], 31.1%; in assay [10] it was 95.4%; in assay [11] it was 93.9%; in [12] it was 89.1%. Moreover, the growth in assay [13] was 85.2%; in [14] it was 67.8%; in [15], 102%; in assay [16], 91.1%; in assay [17] it was 87.1%; in assay [18], 87.4%.

Turning to `CN1c2ccccc2Sc2cc(C=C(C#N)C#N)ccc21`, the growth in assay [1] is 101%; in [2] it was 111%; in assay [3] it was 79.8%; in assay [4] it was 97.6%; in assay [5], 98%; in [6] it was 105%. For the same molecule, the growth in [7] is 100%; in [8], 46.5%; in [9], 87.3%; in [10] it was 104%; in [11], 101%; in [12] it was 93.6%. Further, the growth in assay [13] is 92.7%; in assay [14] it was 95.6%; in assay [15], 111%; in assay [16], 101%; in assay [17], 91.8%; in assay [18] it was -19% (active). Besides, the growth in assay [19] is 102%; in [20], 84.8%.

As to `Nc1nc(N)c2c(n1)NC(c1ccc(C(F)(F)F)cc1)CC(c1ccc(Nc3nc(NCCO)nc(N4CCOCC4)n3)cc1)=N2` (stereo not drawn), the growth in assay [1] was 37.2%; in assay [2] it was 50.4%; in assay [3], 66%; in assay [4] it was 84%; in assay [5], 45.6%; in assay [6] it was 49.2%. Also, the growth in assay [7] is 64.6%; in [8] it was 82.2%; in assay [9], 49.7%; in assay [10] it was 81.7%; in assay [11], 80.6%; in assay [12], 85.5%. Further, the growth is 78.2% in [13]; 80.4% in [14]; 97.5% in assay [15]; 88.3% in [16]; 79.7% in assay [17]; 72.6% in assay [18]. Besides, the growth in assay [19] was 35.1%.

For the origin of these results see PubChem BioAssay (NCI).
